According to PubChem BioAssay AID1259354 (Paczesny and Yang Labs, IUPUI and University of Michigan, 2018):
Values joined by “and” are separate entries in the source; they are usually repeats but may differ in a detail not shown here. Equal entries are not always repeated. About 1,800 (2.3%) of roughly 78,000 compounds were called active. About 27% were inconclusive and are not listed. Cut-off read from the data, not from the text of the source: active = inhibition above about 30%; inconclusive = mostly about 10% to 28%; inactive = weaker than that. The list comes from a sample in which actives are over-represented; it also holds similar structures and randomly drawn compounds.

The compounds below were run against Interleukin-1 receptor-like 1 (Homo sapiens) (UniProt Q01638) (assay: inhibitors of human ST2 (IL1RL1) binding to IL-33, primary screen, biochemical, AlphaLISA (AID 1259354)). Details: AlphaLISA ST2-Fc/biotin-IL-33 interaction, 1 h; at 17 µM, hits give high values.
Interleukin-1 receptor-like 1 (Homo sapiens), sequence (Q01638 whole entry, looked up): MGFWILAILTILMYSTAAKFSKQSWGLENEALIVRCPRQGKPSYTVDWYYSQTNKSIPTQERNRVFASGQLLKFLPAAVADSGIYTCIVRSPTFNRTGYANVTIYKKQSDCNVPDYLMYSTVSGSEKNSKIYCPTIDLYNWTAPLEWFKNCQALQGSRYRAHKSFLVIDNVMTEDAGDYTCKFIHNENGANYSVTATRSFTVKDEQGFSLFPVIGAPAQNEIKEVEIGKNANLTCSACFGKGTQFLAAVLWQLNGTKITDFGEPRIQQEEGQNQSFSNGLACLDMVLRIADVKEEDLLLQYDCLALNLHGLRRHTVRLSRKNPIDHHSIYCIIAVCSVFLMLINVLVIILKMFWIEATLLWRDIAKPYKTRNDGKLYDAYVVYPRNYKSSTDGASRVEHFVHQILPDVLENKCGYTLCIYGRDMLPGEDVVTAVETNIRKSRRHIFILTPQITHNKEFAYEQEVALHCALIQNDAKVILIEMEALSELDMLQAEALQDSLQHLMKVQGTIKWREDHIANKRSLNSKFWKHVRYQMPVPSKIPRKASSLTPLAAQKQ
In the case of C[C@@H](NC(=O)C1=C[C@@H](NC(=O)CS(=O)(=O)c2ccccc2)[C@@H](O)[C@H](O)C1)C(N)=O, the inhibition was “inactive”. For O=C(Nc1ncnc2sc3c(c12)CCCC3)c1ccccc1, the inhibition was “inactive”. With NC(=O)c1c(NC(=O)c2cc(=O)c3ccccc3o2)sc2c1CCCCC2 the inhibition was “inactive”. With CC(=O)Nc1ncc2c(n1)CC(c1ccc(F)cc1)CC2=O (configuration not stated) the inhibition was “inactive”. For COc1ccc(Cl)cc1C(=O)N1CCN(c2cccc(Cl)c2)CC1, the inhibition was “inactive”. In the case of CC1CCN(S(=O)(=O)c2ccc(Cl)c(S(=O)(=O)N3CCC(C)CC3)c2)CC1, the inhibition was “inactive”. With O=C(C1CCCN(Cc2c[nH]c3ccccc23)C1)N1CCCCCC1 (configuration not stated) the inhibition was “inactive”. O=C(c1ccccc1F)N1CCc2c(c(C(=O)N3CCOCC3)nn2CCCc2ccccc2)C1 was tested, and the inhibition was “inactive”. For O=C(CN1C(=O)CC(c2ccccc2)Sc2ccccc21)NCc1ccco1 (configuration not stated), the inhibition was “inactive”. Cc1ccc(-n2c(SCC(=O)Nc3ccccc3C(F)(F)F)nc3c(c2=O)SCC3)cc1 was tested, and the inhibition was “inactive”. Cc1nonc1C1CCCN1Cc1cnc(S(=O)(=O)C(C)C)n1Cc1ccccc1F (configuration not stated) was tested, and the inhibition was “inactive”. For CCN1CC(NC2CCN(c3ccc(OC)cc3)CC2)CC1=O (configuration not stated), the inhibition was “inactive”. In the case of Cc1ccc(N(C(=O)c2ccccc2Br)C2C=CS(=O)(=O)C2)cc1C (configuration not stated), the inhibition was “inactive”. For O=c1/c(=C/c2cccc([N+](=O)[O-])c2)sc2n1CN(c1cccc(C(F)(F)F)c1)CN=2, the inhibition was “inactive”. For CCn1c(C)csc1=Nc1cccc(C(F)(F)F)c1, the inhibition was “inactive”. N#Cc1c(-n2ncnc2-c2ccccc2)sc2c1CCCC2 was tested, and the inhibition was 31% (active). In the case of CCOc1ccc2[nH]c(C(=O)O)c(CCN)c2c1, the inhibition was “inactive”. O=C(CN1C(=O)/C(=C\c2ccc(C(F)(F)F)cc2)Sc2ccccc21)NCC1CCCO1 (configuration not stated) was tested, and the inhibition was 30% (active). In the case of CC1=NN(Cc2ccccc2)C(=O)/C1=C/c1ccc(N(C)C)cc1, the inhibition was 44% (active). CC1CCN(c2ccc(C(=O)O)cc2[N+](=O)[O-])CC1 was tested, and the inhibition was “inactive”. In the case of COc1ccc(/C=C2\SC(=O)N(c3ccc(C)cc3)C2=O)cc1, the inhibition was “inactive”. With Cc1ccc(NC(=O)CNCCOc2ccccc2)c(C)c1 the inhibition was “inactive”. For Cc1cccc(C(CC(=O)N2CCOCC2)c2ccccc2)c1O (configuration not stated), the inhibition was “inactive”. With CCN(CC)S(=O)(=O)c1ccc(C(=O)Nc2nnc(-c3cc(OC)cc(OC)c3)o2)cc1 the inhibition was “inactive”. CC(C)c1ccc(-c2nc(N3CCCCC3)nc3n[nH]c(N)c23)cc1 was tested, and the inhibition was “inactive”. O=[N+]([O-])c1cnc(N2CCN(Cc3ccccc3)CC2)c([N+](=O)[O-])c1 was tested, and the inhibition was 30% (active). In the case of C=CCn1c(-c2ccccc2)csc1=Nc1ccc(O)cc1, the inhibition was 53% (active) and 41% (active). For COc1ccc(C2=NN3COc4ccc(Br)cc4C3C2)cc1 (configuration not stated), the inhibition was 36% (active). With C=CCn1c(=O)c2c(nc3n2CCN3c2ccc(C)cc2)n(C)c1=O the inhibition was “inactive”. In the case of CCC(=O)Nc1ccc(Nc2nc(C)cc(Nc3ccc(OC)cc3)n2)cc1, the inhibition was “inactive”. With O=[N+]([O-])c1ccc(CN2CCN(Cc3ccccc3)CC2)s1 the inhibition was “inactive”. With COc1ccc(Nc2nc(Nc3ccc(OC)cc3)nc(N3CCNCC3)n2)cc1 the inhibition was 31% (active). With CC(CN1CCC(C(N)=O)CC1)c1ccccc1 (configuration not stated) the inhibition was “inactive”. With CC1=Nc2c(ccc3cccnc23)C1(C)C the inhibition was 36% (active). With O=C(CN1C(=O)CC(c2ccccc2)=Nc2ccccc21)Nc1ccc(Cl)cc1 the inhibition was “inactive”. With O=C1C(Nc2ccc(O)cc2)=C(n2nnc3ccccc32)C(=O)c2ccccc21 the inhibition was 47% (active). O=C(Nc1nnc(-c2cccs2)o1)c1ccc(S(=O)(=O)N2CCCc3ccccc32)cc1 was tested, and the inhibition was “inactive”. In the case of CN(Cc1ccccc1)C(=O)c1cc(-c2ccc(Cl)cc2)on1, the inhibition was “inactive”. For O=C(COc1ccc([N+](=O)[O-])cc1)Nc1ccc(N2CCCC2)cc1, the inhibition was 60% (active). In the case of N#Cc1c(-c2ccccc2)cc(-c2ccccc2)nc1SCC(=O)O, the inhibition was “inactive”. With CCc1ccc(CNC(=O)c2cc3cc4ccc(OC)cc4nc3o2)cc1 the inhibition was “inactive”. With O=S(=O)(NCc1ccccc1)N1CCc2[nH]nc(C3CCC3)c2C1 the inhibition was “inactive”. For Cc1ccccc1CC1(C(=O)O)CCCN(c2cc(C3CC3)ncn2)C1 (configuration not stated), the inhibition was “inactive”. CC1=C(C(N)=O)C(c2ccccc2Cl)n2ncnc2N1 (configuration not stated) was tested, and the inhibition was “inactive”. In the case of Cc1ccc(C(=O)N2N=C(c3ccccc3)CC2c2ccccc2)cc1 (configuration not stated), the inhibition was “inactive”. COc1ccccc1OCCNC(=O)c1ccccc1O was tested, and the inhibition was “inactive”. For COc1ccc(C2=N/C(=C\c3ccc(C(C)C)cc3)C(=O)O2)cc1[N+](=O)[O-], the inhibition was “inactive”. With CCSc1nnc(NC(=O)Nc2ccc(Cl)cc2)s1 the inhibition was “inactive”. In the case of Cc1nn(C(=O)/C=C/c2ccccc2)c(C)c1Sc1ccccc1, the inhibition was 39% (active). Cc1cc(NC(=O)c2ccccc2Cl)nc2c1c(=O)oc1ccccc12 was tested, and the inhibition was “inactive”. In the case of O=c1c2c(nc(SCc3ccc(Cl)cc3)n1-c1ccccc1)CCS2, the inhibition was 36% (active). CCCOc1ccc(CC(=O)O)cc1OC was tested, and the inhibition was “inactive”. CC(C)CN(CC(C)C)S(=O)(=O)c1ccc(C(=O)Nc2sc3c(c2C#N)CCC3)cc1 was tested, and the inhibition was “inactive”. With O=C(CN1CCN(Cc2cccc(Cl)c2)C1=O)N1CCCC1 the inhibition was “inactive”. CCCC(=O)c1c(OC)cc(O)c(CC)c1O was tested, and the inhibition was “inactive”. With CC(C)c1ccc(C(=O)NC2CC2)cc1 the inhibition was “inactive”. In the case of Cc1nn(C(=O)c2cccs2)c(C)c1Sc1ccccc1, the inhibition was “inactive”. CC(=O)C1=C(C)OC(N)=C(C#N)C1c1ccccc1 (configuration not stated) was tested, and the inhibition was “inactive”. In the case of CCN(CC)C(=O)Cn1cnc2sc(C(=O)Nc3cccc(C(F)(F)F)c3)c(C)c2c1=O, the inhibition was “inactive”. With O=C(NC(Nc1cccc([N+](=O)[O-])c1)C(Cl)(Cl)Cl)c1ccc(Br)cc1 (configuration not stated) the inhibition was “inactive”. In the case of COc1ccc(-c2nc3cc(N=Cc4cccc(OC)c4O)ccc3o2)cc1, the inhibition was 43% (active). For C=CCNC(=O)c1cc2c(=O)n3cccc(C)c3nc2n1C, the inhibition was “inactive”. In the case of CC(CN1CCN(C)C2(CCN(C(=O)c3ccco3)CC2)C1)c1ccccc1 (configuration not stated), the inhibition was 30% (active). For O=C(c1cccc(I)c1)n1nnc2ccccc21, the inhibition was “inactive”. In the case of COc1ccc(Br)cc1C(=O)Nc1cccc(Cl)c1, the inhibition was “inactive”. With COc1ccc(C2=NN(C(C)=O)C(c3cc(OC)ccc3OC)C2)cc1 (configuration not stated) the inhibition was “inactive”. O=C(C(NS(=O)(=O)c1cccs1)c1ccccc1)N1CCc2ccccc21 (configuration not stated) was tested, and the inhibition was “inactive”.
